The results in this text go back to PubChem BioAssay AID485318 (Broad Institute, 2010).

SMILES strings stand for the structures. Fewer than 10 of roughly 1,400 compounds were called active.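 The calls were made as follows: active = fluorescence-lowering compounds whose fitted half-maximal concentration is at or below ten times the highest valid dose tested; inconclusive = flat curve at 30 to 70% inhibition, or poor fit; inactive = the rest.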 These entries were drawn from the full list.

Sequence of Histone deacetylase 3 (Homo sapiens) (O15379 whole entry, looked up): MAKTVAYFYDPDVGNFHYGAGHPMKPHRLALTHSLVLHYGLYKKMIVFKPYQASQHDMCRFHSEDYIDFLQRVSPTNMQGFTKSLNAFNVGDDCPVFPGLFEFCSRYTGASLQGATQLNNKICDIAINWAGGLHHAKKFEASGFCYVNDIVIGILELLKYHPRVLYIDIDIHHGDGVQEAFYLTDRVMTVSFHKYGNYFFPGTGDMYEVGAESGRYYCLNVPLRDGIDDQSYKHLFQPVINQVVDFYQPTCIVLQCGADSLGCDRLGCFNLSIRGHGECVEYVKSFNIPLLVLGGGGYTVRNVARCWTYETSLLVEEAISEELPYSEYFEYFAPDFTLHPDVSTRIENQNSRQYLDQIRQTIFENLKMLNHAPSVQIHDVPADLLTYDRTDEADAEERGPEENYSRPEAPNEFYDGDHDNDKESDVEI

This assay has as its target Histone deacetylase 3 (Homo sapiens) (UniProt O15379). Briefly: HDAC3 deacetylase inhibitors, dose response, counter-screen for JMJD2C/GASC1 demethylase inhibitor project, biochemical, fluorescence, cherry-picked samples (AID 485318).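 Also: enzyme preincubated with compound before substrate and trypsin were added.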 Conditions: recombinant HDAC3, fluorogenic peptide/trypsin coupled; series mostly up to 12 µM.
On to `C[C@H]1CN(CCc2ccccc2)C(=O)[C@@H]1CC(=O)NCc1ccccc1`, for which the outcome was inactive.

As to `COc1ccc(NC(=S)NNC(=O)c2ccc(S(=O)(=O)N3CCOCC3)cc2)cc1`, the outcome was inactive.

As to `CN(c1ccc(OCC(=O)N2CCCCC2)cc1)S(=O)(=O)c1cccs1`, the outcome was inactive.

In the case of `Nc1c(Cl)ncnc1NCc1cccnc1`, the outcome was inactive.

For the compound `CCC(C)C(NC(=O)OC(C)(C)C)C(=O)NC(C(=O)N1CCCC1C(N)=O)C(C)CC` (centres undefined), the result was inactive.

Consider `COc1cc(OC)cc(C(=O)Nc2ccc(-n3cnnn3)c(C)c2)c1`, for which the outcome was inactive.

Consider `N#CCCn1c(SCC(=O)N2CCN(S(=O)(=O)c3ccccc3)CC2)nc2ccccc21`, for which the result was inactive.

For the compound `CCOC(=O)Nc1cc(C)c(Cl)cc1OC`, the outcome was inactive.

With `Cc1onc(-c2ccccc2)c1C(=O)Nc1c(C)n(C)n(-c2ccccc2)c1=O`, the outcome was inactive.

As to `CS(=O)(=O)N(CC(=O)Nc1ccccc1C(=O)NCCc1ccccc1)c1ccc2c(c1)OCCO2`, the result was inactive.

As for `CCOC(=O)c1[nH]c(C)c(/C(O)=C2\C(=O)C(=O)N(CCCN(CC)CC)C2c2cccnc2)c1C` (centres undefined), the result was inactive.

On to `COc1ccc(CCNC(=O)N2c3ccccc3Sc3ccccc32)cc1`, for which the outcome was inactive.

Consider `CCC(=O)Nc1ccc(NC(=O)CSc2nnnn2C(C)C)cc1`, for which the outcome was inactive.

For the compound `C[C@@H]1CCCCCCCCC(=O)OCCN(C(=O)OC(C)(C)C)[C@H](C)CCCCCCCCC(=O)OCCN(C(=O)OC(C)(C)C)[C@H](C)CCCCCCCCC(=O)OCCN1C(=O)OC(C)(C)C`, the result was inactive.

Take `Cc1ccc(S(=O)(=O)Nc2ccc3c(c2)CC(=O)N([C@H](C)CO)C[C@@H](C)[C@H](CN(C)S(=O)(=O)c2ccccc2)O3)cc1`: the result was inactive.

For `CCOc1ccc(CN(C)CC(=O)Nc2cc(C)c(C)cc2[N+](=O)[O-])cc1`, the outcome was inactive.

Regarding `COc1ccccc1OCCOCCn1cnc2ccccc2c1=O`, the result was inactive.

As to `O=[N+]([O-])c1cc(/C=N/Nc2nc3ccccc3[nH]2)c(O)cc1O`, the result was inactive.

Regarding `CC(=O)C[C@@H](O)CC(=O)[C@H]1OC(=O)[C@H](C)CCCCc2ccccc21`, the result was inactive.

Take `CC[C@]12c3[nH]c4ccccc4c3CCN1C(=O)C(CC(=O)NCCCOC)C[C@@H]2C(=O)N1CCN(C(=O)c2ccco2)CC1` (some centres undefined): the result was inactive.

Consider `CCOCCc1nnc(NC(=O)c2ccc(OC)c(OC)c2)s1`, for which the result was inactive.

Take `O=C1CCCc2c1nc(-c1ccccc1)n2O`: the result was inactive.

With `COC(=O)[C@]1(Cc2ccccc2)N[C@H](CN(C)S(=O)(=O)c2ccc(F)cc2)[C@@H]2C(=O)N(Cc3ccccc3)C(=O)[C@@H]21`, the outcome was inactive.

Take `COc1ccc(C2CC(c3cccs3)=NN2S(=O)(=O)c2ccc(C)cc2)cc1` (centres undefined): the result was inactive.

On to `COc1ccc(/C=C/C(=O)NC(=S)NNC(=O)Cc2cccs2)cc1OC`, for which the outcome was inactive.

Regarding `Cc1ccc(N2CC(C(=O)Nc3ccc(N(C)C)cc3)CC2=O)cc1C` (centres undefined), the result was inactive.

In the case of `COc1ccc(NN=Nc2nc3c([nH]2)c(=O)n(C)c(=O)n3C)cc1`, the result was inactive.

In the case of `O=C(Cc1sc(-c2ccccc2)nc1-c1ccccc1)Nc1ccccc1`, the outcome was inactive.

Consider `CCc1ccc(NC(=O)CSc2nnc(CNC(=O)c3c(F)cccc3Cl)o2)cc1`, for which the outcome was inactive.

Regarding `O=C1CC2(CCN(C(=O)c3ccccc3Cl)CC2)Oc2ccccc21`, the result was inactive.

Regarding `C[C@H]1CN([C@@H](C)CO)C(=O)Cc2cc(NS(=O)(=O)c3cccs3)ccc2O[C@H]1CN(C)S(=O)(=O)c1cn(C)cn1`, the outcome was inactive.

With `CC(=O)Nc1ccc2c(c1)C(C)(C)C(C)N2C` (centres undefined), the outcome was inactive.

Consider `O=C(O)c1ccnc(C(=O)O)c1`, for which the result was inactive.

Consider `COc1ccc(NC(=O)Nc2cccc3c2O[C@H](CN(C)C(=O)NC(C)C)[C@@H](C)CN([C@H](C)CO)C3=O)cc1`, for which the result was inactive.

With `COc1ccc(NC(=S)NCCCn2ccnc2)cc1`, the result was inactive.

As for `CCOc1ccc(N=Cc2c(O)n(-c3cccc(C)n3)c(=O)c3ccccc23)cc1`, the outcome was inactive.

Consider `Cc1cccc(C)c1N1C(=O)c2cccc([N+](=O)[O-])c2C1=O`, for which the outcome was inactive.

With `CCOC(=O)C1CCN(S(=O)(=O)c2cccc(-c3cn4cc(Cl)ccc4n3)c2)CC1`, the result was inactive.

Turning to `CC(=O)c1c(C(C)=O)c(C)n(NC(=O)c2ccncc2)c1C`, the result was inactive.

For the compound `CN1CCN(c2nc3ccccn3c(=O)c2/C=C(\C#N)S(=O)(=O)c2ccc(Cl)cc2)CC1`, the outcome was inactive.

In the case of `O=C1CC(N2CCC(O)(c3ccc(Cl)cc3)CC2)C(=O)N1Cc1ccc(N2CCCC2=O)cc1` (centres undefined), the outcome was inactive.

In the case of `CS(=O)(=O)c1ccccc1-c1nnc(NC(=O)c2ccc3ncsc3c2)o1`, the outcome was inactive.

In the case of `CN(C(=O)c1ccc(NC(=O)Cc2ccc(NC(=O)C3CCN(C(=O)C4CCC4)CC3)cc2)cc1)C1CC1`, the result was inactive.

As to `CCS(=O)(=O)N1CCN(c2ccc([N+](=O)[O-])c(N3CCOCC3)c2)CC1`, the outcome was inactive.

Take `O=C(CCN1C(=O)/C(=C/c2ccc(F)cc2)SC1=S)N[C@@H](CO)Cc1ccccc1`: the result was inactive.

On to `c1ccc(-c2ccccc2OCCN2CCCC2)cc1`, for which the outcome was inactive.

On to `CSc1nc(N)nc2c1ncn2CC(=O)N[C@H](CO)Cc1c[nH]c2ccccc12`, for which the result was inactive.

Regarding `CCc1nn2c(N3CCOCC3)cc(C)nc2c1-c1ccc(F)cc1`, the outcome was inactive.

On to `CSc1nc(N)nc2c1ncn2CC(=O)NCCNc1ccc([N+](=O)[O-])cn1`, for which the outcome was inactive.

For the compound `CC1=C(C(=O)OC(C)C)C(c2ccccc2)NC(=S)N1C` (centres undefined), the outcome was inactive.

Consider `COc1ccccc1N1CCN(c2nc3c(C)cccn3c(=O)c2C=O)CC1`, for which the result was inactive.

Take `O=c1c2ccccc2nc2c3ccccc3c(NCc3ccco3)nn12`: the outcome was inactive.

Consider `O=C(NCC(c1ccco1)N1CCN(c2ccc(F)cc2)CC1)OCc1ccccc1` (centres undefined), for which the outcome was inactive.

With `CC(C)(C)NC(=O)CSc1nc2cccnc2n1C1CCCCC1`, the outcome was inactive.

`C/C(=N\Nc1nc(C(=O)O)cs1)c1ccccc1`: the outcome was inactive.

Turning to `CN1CCN(Cc2c(C#N)c3ccccc3n2C)CC1`, the outcome was inactive.

For `CN(C)CCCNC1=CC(=O)OC12CCCCC2`, the result was inactive.

Regarding `Nn1cc(-c2ccccc2)nc1SCC(=O)N1CCN(S(=O)(=O)c2ccc3ccccc3c2)CC1`, the result was inactive.

Regarding `CCN(CC)C(=O)C1c2ccccc2Oc2ccccc21`, the outcome was inactive.

Turning to `CCCn1nnnc1SCC(=O)NCc1ccc2c(c1)OCO2`, the result was inactive.

On to `Cc1noc(C)c1COc1ccc(C(=O)OC(C)C(=O)Nc2ccc(N3CCOCC3)cc2)cc1` (centres undefined), for which the result was inactive.

As for `CCNC(=O)c1ccc2c(c1)S(=O)(=O)c1ccccc1C2=O`, the outcome was inactive.

Turning to `Cc1ccccc1N=C1N=C(N)c2ccccc21`, the outcome was inactive.

For `COc1cccc(C(c2nnnn2CCc2ccccc2)N2CCN(c3ccccc3)CC2)c1OC` (centres undefined), the result was inactive.

Regarding `O=C(O)c1ccc2cc(-c3ccccc3)[nH]c2c1`, the result was inactive.

In the case of `Cc1cc(N(C)C)cc(C)[n+]1[O-]`, the outcome was inactive.

Take `CC(=O)Oc1ccc(NC(=O)Cc2ccccc2)c(C(=O)O)c1`: the result was inactive.

On to `CCN(C[C@H]1N[C@@](Cc2ccccc2)(C(=O)OC)[C@H]2C(=O)N(C)C(=O)[C@@H]12)S(=O)(=O)c1ccccc1`, for which the result was inactive.

Consider `Cn1c(=O)n(C)c2cc(S(=O)(=O)N3CCOCC3)ccc21`, for which the result was inactive.

Turning to `Cc1ccc(NC2=NCC(=O)N2Cc2ccc3c(c2)OCO3)c(C)c1`, the result was inactive.

For `CC1(C)CC2(CC(C)(C)N1)OC(=O)N1CCc3ccccc3C12C` (centres undefined), the outcome was inactive.

In the case of `CCCN(C(=O)Cc1ccc(S(=O)(=O)N2CCOCC2)s1)c1c(N)n(Cc2ccccc2)c(=O)[nH]c1=O`, the result was inactive.

Consider `CC(=O)Nc1cc2c(cc1NC(=O)Cn1nc(-c3ccccc3)ccc1=O)OCCO2`, for which the outcome was inactive.

As for `CCOc1ccccc1N(CC(=O)O)S(=O)(=O)c1ccc(C)cc1`, the result was inactive.

For `COc1ccc(/C=C2/CC/C(=C\c3ccc(OC)c(OC)c3OC)C2=O)c(OC)c1OC`, the outcome was inactive.

Consider `COc1cc(NS(=O)(=O)c2ccc(NC(=O)c3ccc(C)o3)cc2)nc(OC)n1`, for which the result was inactive.

On to `C[C@@H]1CN([C@H](C)CO)C(=O)c2cc(NC(=O)Cc3ccccc3)ccc2O[C@H]1CN(C)Cc1ccc(Oc2ccccc2)cc1`, for which the result was inactive.

`CCOc1ccc(N2C(=O)CC(N(O)c3ccccc3)C2=O)cc1` (centres undefined): the outcome was inactive.

Consider `CC1CN(Cc2c(O)ccc3c2oc(=O)c2ccccc23)CC(C)O1` (centres undefined), for which the outcome was inactive.

Consider `COc1cc2c(cc1OC)C1=C(C#N)COCN1CC2`, for which the outcome was inactive.

As for `CCNC(=S)NNC(=O)c1csc2c1CCC(C)C2` (centres undefined), the result was inactive.

Regarding `O=C(CN1C(=O)NC2(CCCC2)C1=O)Nc1nc(-c2ccccc2)cs1`, the result was inactive.

On to `CC1CCCC(NC(=O)COC(=O)c2ccc(N(C)C)cc2)C1C` (centres undefined), for which the result was inactive.

As to `COc1ccc(C(=O)NCc2nnc(SCC(=O)N3CCc4ccccc43)o2)cc1OC`, the outcome was inactive.

`O=C(c1ccncc1)N1N=C(C2CCCCC2)CC1(O)C(F)(F)F` (centres undefined): the result was inactive.

For the compound `CSc1nnnn1CCn1nnnc1SC`, the outcome was inactive.

Regarding `CS(=O)(=O)NC1c2cccc3cccc(c23)C1Sc1nncn1/N=C/c1ccco1` (centres undefined), the result was inactive.

Consider `N#Cc1ccc(OCC(=O)N2CCN(S(=O)(=O)c3cccs3)CC2)cc1`, for which the result was inactive.

With `Cc1cc(C)n2nc(C(=O)N3CCCC(Nc4ccc(F)c(F)c4)C3)cc2n1` (centres undefined), the result was inactive.

Take `C=CCn1cnc2scc(-c3ccc(C)cc3)c2c1=O`: the result was inactive.

For `CCCCCNc1nc(-c2ccccc2)nc(-n2ccnc2)n1`, the result was inactive.

Turning to `CC(=O)C1=C(c2ccccc2)N(C(C)=O)n2c(C)nnc2S1`, the outcome was inactive.

`CC1=C(C(=O)OCC2CCCO2)C(c2ccccc2OC(C)C)C2=C(CC(c3ccco3)CC2=O)N1` (centres undefined): the outcome was inactive.

With `Cc1occc1-c1nnc(SCC(=O)Nc2ccccc2)n1C(C)c1ccccc1` (centres undefined), the outcome was inactive.

Consider `CCN(Cc1nc(-c2ccccc2)no1)C(=O)c1ccco1`, for which the outcome was inactive.

`Cc1nnc(N2C(=O)C(=O)/C(=C(/O)c3ccc4c(c3)CC(C)O4)C2c2ccccc2F)s1` (centres undefined): the result was inactive.

On to `CCC(C(=O)NCCCc1ccccc1)c1ccccc1` (centres undefined), for which the outcome was inactive.

On to `COCCCNC(=O)C1CCN(C(=O)Nc2ccc(Cl)cc2)CC1`, for which the outcome was inactive.

For `COC(=O)[C@]1(C)N[C@H](CN(C)S(=O)(=O)c2ccc(F)cc2)[C@@H]2C(=O)N(C)C(=O)[C@@H]21`, the outcome was inactive.
